# Source: PubChem (several laboratories)
# AMPAR-TARP mod: GluA2-stargazin AMPA receptor complex modulation; O88602+P19491; HEK293 GluA2+stargazin, membrane potential dye (FDSS), glutamate EC50; hits were called plate by plate, in both directions; calls only at 30 µM; 40,000 tested, 3.5% active; AID 1259245;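 active = any of four per-well response measures lying three or more SD from its plate-wide compound average, in either direction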
# GIRK2 act: Activators of human GIRK2-containing channels | P48051 | HEK293 GIRK2/NPY4 cells, thallium flux fluorescence | activation (% efficacy), % for hits at 37.5 µM | 34,000 tested, under 10 active | AID 1259324;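 active = primary screen hit, no activity in plain HEK293 cells, and in GIRK2-only cells above 5% efficacy rising with concentration; inactive = the rest, including fluorescent compounds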;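 also: efficacy is normalized control-subtracted fluorescence 15 s after thallium addition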
# Target sequence (P48051 whole entry, looked up): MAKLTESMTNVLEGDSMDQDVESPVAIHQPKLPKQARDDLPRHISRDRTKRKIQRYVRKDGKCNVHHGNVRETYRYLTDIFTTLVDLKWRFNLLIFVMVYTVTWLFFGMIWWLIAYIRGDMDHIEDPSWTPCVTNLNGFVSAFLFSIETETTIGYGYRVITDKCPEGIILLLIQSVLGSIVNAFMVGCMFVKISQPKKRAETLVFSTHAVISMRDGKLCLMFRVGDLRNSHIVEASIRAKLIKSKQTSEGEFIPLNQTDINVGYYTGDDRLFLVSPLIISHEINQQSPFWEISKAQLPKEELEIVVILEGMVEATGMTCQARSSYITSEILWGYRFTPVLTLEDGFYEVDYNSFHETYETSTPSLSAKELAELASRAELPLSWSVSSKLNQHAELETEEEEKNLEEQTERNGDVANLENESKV
# Calls only; 0 = inactive; - = not tested or not shown; + = active, no number. The entries come from a sample that favours hits as a whole.
SMILES,AMPAR-TARP mod,GIRK2 act
Cn1c(=O)c2c(nc3n2CC(c2ccc(F)cc2)=NN3CC(=O)O)n(C)c1=O,0,-
O=C(NCC1CCN(C(=O)COc2ccccc2)CC1)c1ccccn1,0,0
COc1ccc(CCNc2cc(C)nc3c(-c4ccccc4OC)cnn23)cc1OC,+,0
CCCCN1CC(c2nc3ccccc3n2CCOc2cccc(C)c2)CC1=O (stereo not drawn),+,-
CCOc1ccc(OCCNC(=O)c2ccc([N+](=O)[O-])cc2)cc1,+,0
Cc1ccc(-n2ccnc2N2CCN(C(=O)c3ccc(C)c(C)c3)CC2)cc1,+,0
Cc1cc(-c2nnc(NC(=O)c3cc4ccccc4o3)o2)nn1C,0,0
Cc1nc2ccccn2c(=O)c1NC(=O)COc1ccc(C(=O)c2ccccc2)cc1,0,-
CCOC(CNC(=O)C(=O)Nc1ccc(N2CCCS2(=O)=O)cc1)OCC,0,-
O=C(Nc1ccc(CC(=O)N2CCC(O)CC2)cc1)C1CCC1,0,0
CC(=O)Cn1c(=O)c2c(nc3n(C4CCCC4)c(C)cn23)n(C)c1=O,0,-
Cc1ccc(S(=O)(=O)NCCn2nc(C)c(Cl)c2C)cc1C,+,0
O=C(Nc1nc(-c2cccc3ccccc23)cs1)C1CCN(S(=O)(=O)c2cccs2)CC1,0,-
Cc1cccn2c(=O)c3cc(C(=O)Nc4ccc5c(c4)OCO5)n(Cc4ccccc4)c3nc12,0,0
COc1ccc(S(=O)(=O)N2CCCCC2CC(=O)NC2CCCCC2)cc1 (stereo not drawn),0,-
Cc1cn2c3c(=O)n(Cc4ccccc4F)c(=O)n(C)c3nc2n1CCCN(C)C,+,0
Cc1ccc(Cl)c2sc(N(CCN3CCOCC3)C(=O)CCc3ccccc3)nc12,0,-
Cn1nnc2c(N3CCN(C(=O)/C=C\c4ccccc4)CC3)ncnc21,0,0
CC(C)(CO)NCC(O)COC1CC2CCC1(C)C2(C)C (stereo not drawn),0,0
CSc1ccccc1NC(=O)C(=O)NCC1CCN(C)CC1,0,0
C=CCN1CC(c2nc3ccccc3n2Cc2ccccc2Cl)CC1=O (stereo not drawn),0,-
Cc1nn(C2CCS(=O)(=O)C2)c2nc(-c3cccs3)cc(C(=O)N3CCCCCC3)c12 (stereo not drawn),0,0
O=C(Nc1ccc2c(c1)OCO2)C1CCN(c2ccc(-c3ccc(Cl)cc3)nn2)CC1,+,0
CN(c1ccsc1C(=O)Nc1ccc(F)c(F)c1)S(=O)(=O)c1ccccc1,0,0
CCCOc1ccc(N2CCN(C(=O)/C=C/c3ccccc3)CC2)nn1,0,0
SMILES,AMPAR-TARP mod,GIRK2 act
COc1cc(/C=C/c2ccc3cccc(O)c3n2)cc(Br)c1O,+,-
O=C(CCn1nnc2ccccc2c1=O)NCCc1cccs1,0,-
Cc1c(C)n2c3c(=O)n(CC(=O)OCc4ccccc4)c(=O)n(C)c3nc2n1C(C)C,0,0
Cc1ccc(-n2nc3c(c2-n2cccc2)CN(C(=O)c2ccsc2)C3)cc1,+,0
Cc1cc(N2CCCC2)nc(N2CCN(C(=O)c3ccccc3)CC2)n1,+,-
CCOC(CNC(=O)C(=O)Nc1ccc(N2CCCCS2(=O)=O)cc1)OCC,+,-
COc1ccc(NC(=O)Cn2nc(SC)c(S(=O)(=O)c3ccc(OC)cc3)c2N)cc1,0,-
O=C(C1CC1)N1CCN(Cc2nnnn2-c2ccc(F)c(F)c2)CC1,0,0
NS(=O)(=O)c1ccc(NC(=O)COc2ncccn2)cc1,0,0
COc1ccc(N(Cc2ccccc2)S(=O)(=O)c2ccc3nncn3c2)cc1,0,0
COc1ccc(CNC(=O)c2ccc3c(=O)n4nc(NCc5ccccc5)sc4nc3c2)cc1,0,0
O=C(Nc1ccc(OC(F)(F)F)cc1)c1ccc(S(=O)(=O)NC2CC2)o1,0,0
Cn1c(O)c(N=Nc2nc3c(c(=O)n(C)c(=O)n3C)n2Cc2ccccc2)c(=O)n(C)c1=O,+,-
O=C(NCCOc1cccc(C(F)(F)F)c1)c1ccc([N+](=O)[O-])cc1,+,0
COCC(=O)Nc1cc(-c2ccco2)nn1-c1nc(C)cc(=O)[nH]1,0,0
CCc1ccc(NC(=O)Cn2c(=O)n(CC(C)C)c(=O)c3nscc32)cc1,0,0
CCCOC(=O)c1c(NC(=O)c2cc3ccccc3oc2=O)sc2c1CCCCC2,0,-
c1coc(CNc2nc(N3CCOCC3)nc(N3CCOCC3)n2)c1,0,0
NCC(O)COCC1COc2ccccc2O1 (stereo not drawn),0,0
Cc1ccc(C)c(Cn2c(=O)c3c(nc4n(CCCN(C)C)c(C)c(C)n34)n(C)c2=O)c1,0,0
COc1cc(OC)cc(C(=O)Nc2nnc(-c3cc(C)n(C)n3)o2)c1,+,0
Cc1cc(N2CCOCC2)nc(N2CCN(C(=O)Cc3cccs3)CC2)n1,+,0
COCCCn1c(N)c(S(=O)(=O)c2ccc(Cl)cc2)c2nc3ccccc3nc21,+,0
O=C(/C=C/c1ccc2c(c1)OCO2)Nc1ccc2c(c1)N(C(=O)C1CC1)CC2,+,0
COc1ccc(C)c2sc(N(CCN3CCOCC3)C(=O)c3ccc(C)cc3)nc12,0,-
SMILES,AMPAR-TARP mod,GIRK2 act
O=C(CCSc1ccccc1)NCCc1ccsc1,0,0
CCN1CCc2c(sc(NC(=O)c3ccc(OC)c(OC)c3)c2-c2nc3ccccc3s2)C1,+,-
COc1ccc2nc(N(CC3CCCO3)C(=O)c3ccnn3C)sc2c1 (stereo not drawn),-,0
O=C(CCS(=O)(=O)c1ccccc1)Nc1ccc(CC(=O)N2CCC(O)CC2)cc1,-,0
CCOC(=O)c1sc(NC(=O)C2CCCN2S(C)(=O)=O)c(C(=O)OCC)c1C (stereo not drawn),0,0
Cc1cc(C(=O)N(Cc2ccccn2)c2nc3ccc(F)cc3s2)on1,0,0
O=C(Nc1ccc(O)c(-c2nc3ccccc3s2)c1)c1ccno1,0,0
COc1cccc(/C=C2/SC(=S)N(c3ccc4c(c3)OCO4)C2=O)c1OC,+,-
CCN1CC(c2nc3ccccc3n2Cc2c(Cl)cccc2Cl)CC1=O (stereo not drawn),+,-
COCCn1c(=O)c2c(nc3n(-c4ccccc4C)c(-c4ccccc4)cn23)n(C)c1=O,0,-
CCCC(=O)Nc1ccc(S(=O)(=O)N2CCN(c3ccc4nncn4n3)CC2)cc1,+,0
C=CCc1c(C)nc2c(-c3ccccc3)cnn2c1NCC1CCCO1 (stereo not drawn),0,0
C=CCn1c(=O)c2c(nc3n(-c4cc(OC)ccc4OC)c(-c4ccccc4)cn23)n(C)c1=O,0,0
O=C(NCC1CCCO1)C(=O)Nc1c2c(nn1-c1ccc(Cl)cc1)CS(=O)(=O)C2 (stereo not drawn),0,0
COc1ccc(-n2nnnc2SCCC(=O)Nc2cccc(C)c2)cc1,0,0
COc1ccc(CCNC(=O)CC2CCCCN2S(=O)(=O)c2ccccc2)cc1 (stereo not drawn),0,-
C=CCn1c(SCC(=O)N(c2ccccc2)c2ccccc2)nc2ccccc2c1=O,0,-
COc1ccc(C)cc1N1CCn2c1nc1c2c(=O)n(C/C=C/c2ccccc2)c(=O)n1C,0,-
COc1ccc(NC(=O)CSc2c(C)cnc3c2c(=O)n(C)c(=O)n3C)cc1OC,0,0
COc1ccc(CCC(=O)N2CCC(c3ccsc3)CC2)cc1,+,0
COc1cccc(C(=O)Nc2nnc(-c3cc(OC)c(OC)c(OC)c3)o2)c1,+,-
COc1cc([N+](=O)[O-])cc2sc(NC(=O)CCCS(=O)(=O)c3ccccc3)nc12,+,0
CCN(CC)C(=O)C(=O)Nc1c(F)cccc1F,0,-
O=C1CC(c2nc3ccccc3n2CC(O)COc2ccccc2Cl)CN1c1ccc(F)cc1 (stereo not drawn),0,0
